This note sets out measurements from PubChem BioAssay.

Where “and” joins values, the source holds several entries; their conditions need not be identical. Identical values can stand only once. Calls of active or inactive are those of the source. Unless noted, how the calls were made is not given here.

Assay [1] can be described thus: compounds binding Alexa647 anti-His antibody – biochemical, small-molecule microarray, 635 nm fluorescence, artefact control for SMM control protein annotation, primary screen (AID 1128).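 Further: score merges feature fluorescence with signal-to-noise for each printed compound spot.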 The settings on record: higher = more signal.
Assay [2] has as its system Human papillomavirus type 1a E7 protein (residues 1-88). The assay is described as follows: HPV1a E7 small-molecule binders, primary screen, biochemical, small-molecule microarray, residues 1-88, 635 nm (AID 1129). The settings on record: small-molecule microarray binding, fluorescence 635 nm; higher = more signal.
The target of assay [3] is Focal adhesion kinase 1 (Homo sapiens) (UniProt Q05397). The assay is described as follows: PTK2 protein binding on printed compound slides – biochemical, small-molecule microarray, 635/667 nm fluorescence, BSA, DTT, primary screen (AID 1130).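 Further: composite of spot emission at 667 nm and signal to noise over triplicate slides.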 The settings on record: 635 nm fluorescence, higher = more signal.
Focal adhesion kinase 1 (Homo sapiens), sequence (Q05397 whole entry, looked up): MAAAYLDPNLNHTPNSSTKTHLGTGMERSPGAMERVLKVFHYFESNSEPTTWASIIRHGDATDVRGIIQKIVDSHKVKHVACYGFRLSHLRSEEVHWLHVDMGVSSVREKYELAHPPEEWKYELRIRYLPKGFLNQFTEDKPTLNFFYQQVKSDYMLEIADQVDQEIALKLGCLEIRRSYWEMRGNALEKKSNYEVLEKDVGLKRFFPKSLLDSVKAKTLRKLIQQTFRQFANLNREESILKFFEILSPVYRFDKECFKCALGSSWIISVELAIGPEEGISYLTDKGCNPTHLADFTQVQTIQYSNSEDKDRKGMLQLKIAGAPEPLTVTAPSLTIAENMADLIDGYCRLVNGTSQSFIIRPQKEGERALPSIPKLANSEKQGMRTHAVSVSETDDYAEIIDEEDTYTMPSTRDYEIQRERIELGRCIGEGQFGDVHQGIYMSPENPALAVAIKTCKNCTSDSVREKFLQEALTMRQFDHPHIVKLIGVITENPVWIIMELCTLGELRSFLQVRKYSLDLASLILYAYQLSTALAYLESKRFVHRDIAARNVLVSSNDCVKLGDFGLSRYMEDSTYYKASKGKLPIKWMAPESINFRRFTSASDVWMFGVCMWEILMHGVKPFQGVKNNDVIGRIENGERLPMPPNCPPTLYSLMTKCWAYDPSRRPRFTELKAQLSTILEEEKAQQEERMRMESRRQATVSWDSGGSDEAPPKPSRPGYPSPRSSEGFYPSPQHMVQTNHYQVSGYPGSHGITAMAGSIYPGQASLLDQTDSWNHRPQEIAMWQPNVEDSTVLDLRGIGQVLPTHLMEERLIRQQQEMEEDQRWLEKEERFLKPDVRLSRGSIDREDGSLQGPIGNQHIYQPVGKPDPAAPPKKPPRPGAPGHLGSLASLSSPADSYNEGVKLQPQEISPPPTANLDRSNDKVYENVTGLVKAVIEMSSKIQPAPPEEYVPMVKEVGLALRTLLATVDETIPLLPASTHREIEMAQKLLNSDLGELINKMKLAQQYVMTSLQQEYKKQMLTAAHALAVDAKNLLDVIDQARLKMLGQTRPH
Assay [4] deals with Fibrinogen (Alexa647-labelled). The assay is described as follows: Alexa647-fibrinogen binding to printed small molecules – biochemical, small-molecule microarray, 635/667 nm fluorescence, artefact control for SMM control-protein annotation, profiling panel (AID 1131).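 Further: z-score merges 667 nm fluorescence with per-spot signal-to-noise over triplicate slides.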 The following applies: fibrinogen-A647 binding fluorescence, higher = more signal.
Assay [5] addresses Follistatin (Homo sapiens) (UniProt P19883). The assay is described as follows: FST protein binding to printed compounds – biochemical, small-molecule microarray, 635/667 nm fluorescence, primary screen (AID 1132). The following applies: 635 nm fluorescence, higher = more signal.
The target in assay [6] is Fibroblast growth factor 2 (Homo sapiens) (UniProt P09038). The assay is described as follows: basic fibroblast growth factor binding to printed compounds – biochemical, small-molecule microarray, 635/667 nm fluorescence, primary screen (AID 1133). The settings on record: FGF2, fluorescence 635/667, higher = more signal.
Fibroblast growth factor 2 (Homo sapiens), sequence (P09038 whole entry, looked up): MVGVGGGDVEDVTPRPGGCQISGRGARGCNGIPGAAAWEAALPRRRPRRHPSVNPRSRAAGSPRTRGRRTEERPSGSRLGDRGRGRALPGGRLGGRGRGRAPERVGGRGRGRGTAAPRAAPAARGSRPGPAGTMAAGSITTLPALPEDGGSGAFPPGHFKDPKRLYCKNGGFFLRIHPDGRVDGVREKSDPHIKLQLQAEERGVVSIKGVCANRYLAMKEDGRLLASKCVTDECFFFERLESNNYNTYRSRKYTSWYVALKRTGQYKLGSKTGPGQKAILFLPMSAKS
The nature of assay [7]: JC-1 mitochondrial potential readout, lung cancer cells – cell-based, A549, JC-1 fluorescence, basal, 24 h, 100 nL, profiling panel (AID 1138).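 Further: A549 lung adenocarcinoma cells under basal conditions with no added stimulus; test concentration not given here.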 The following applies: higher = more signal.
The next assay relates to Lefty1. The assay is described as follows: Lefty1 protein binding to printed compounds – biochemical, small-molecule microarray, 635/667 nm fluorescence, primary screen (AID 1139). The following applies: fluorescence 635/667, higher = more signal.
For assay [8], the system named is wheat germ agglutinin (Triticum aestivum), Alexa647-labelled. The assay is described as follows: Alexa647-WGA lectin binding to printed small molecules – biochemical, small-molecule microarray, 635/667 nm fluorescence, artefact control for SMM control-protein annotation, profiling panel (AID 1140).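 Further: score merges 667 nm feature emission with signal to noise over triplicate slides.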 The settings on record: WGA-A647 binding, 635 nm fluorescence, higher = more signal.

Assay [9] addresses Luciferin 4-monooxygenase (Photinus pyralis) (UniProt P08659). The assay is described as follows: inhibition of purified Photinus pyralis luciferase – biochemical, luminescence, purified enzyme, 2006 set, primary screen (AID 1141).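 Further: cell-free assay with purified firefly luciferase at 100 ng per well in PBS; test concentration not given here.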 The following applies: purified firefly luciferase, SteadyGlo luminescence, 30 min; higher = more signal, called active from +8 up or from −8 down.
Assay [10] has as its system Wnt5a (protein binding on small-molecule microarray). The assay is described as follows: small molecules binding Wnt5a protein – biophysical, small-molecule microarray, 635/667 nm fluorescence, primary screen (AID 1142).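 Further: fluorescence read at 667 nm with signal to noise per printed feature.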 The settings on record: 635 nm fluorescence, higher = more signal.
Assay [11] can be described thus: ATP-based viability of Huh7 replicon cells – cell-based, CellTiter-Glo luminescence, basal, 48 h, cytotoxicity control for HCV replication inhibitor project, primary screen (AID 1143).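 Further: Huh7 hepatoma cells carrying a hepatitis C replication reporter with no stimulus; test concentration not given here.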 The settings on record: higher = more signal, called active from +8 up or from −8 down. Background: A replicon is a self-replicating genome or part of one, used to study replication in cells.

The nature of assay [12]: Pseudomonas biofilm growth suppression – PAO1 strain, BacTiter-Glo luminescence, LB-PBS, primary screen (AID 1144). The following applies: P. aeruginosa PAO1 biofilm, 12 h, higher = more signal.
A short description of assay [13]: basal CRE-LacZ reporter activity in PC12 – cell-based, unstimulated, primary screen (AID 1145). The following applies: no forskolin, luminescence, 4.5 h, higher = more signal, called active from +8 up or from −8 down.
Assay [14] is described as follows: forskolin-driven CRE-LacZ activity in PC12 – cell-based, CRE-LacZ reporter, forskolin-stimulated, primary screen (AID 1146).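 Further: PC12 cells with 6xCRE LacZ reporter stimulated by forskolin 10 µM; beta-galactosidase reporter signal reflecting CREB driven transcription.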 The following applies: luminescence, 4.5 h, higher = more signal, called active from +8 up or from −8 down.
In assay [15] the target is Streptavidin (Streptomyces avidinii) (UniProt P22629). The assay is described as follows: compounds binding control protein streptavidin – biophysical, small-molecule microarray, 635/667 nm fluorescence, artefact control for SMM compound annotation, primary screen (AID 1147).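 Further: signal reflects streptavidin binding to arrayed compounds as a control protein.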 The settings on record: higher = more signal.
Streptavidin (Streptomyces avidinii), sequence (P22629 whole entry, looked up): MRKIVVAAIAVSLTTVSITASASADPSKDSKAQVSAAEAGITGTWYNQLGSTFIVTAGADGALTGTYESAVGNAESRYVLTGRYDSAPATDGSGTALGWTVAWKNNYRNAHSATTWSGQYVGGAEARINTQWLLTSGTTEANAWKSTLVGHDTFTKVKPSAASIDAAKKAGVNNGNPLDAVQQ
The nature of assay [16]: probe aInhba binding on compound microarray – biochemical, small-molecule microarray, 635/667 nm fluorescence, primary screen (AID 1148).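 Further: score merges 667nm spot fluorescence with signal-to-noise for antibody binding to printed compounds.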 The settings on record: higher = more signal.
In assay [17] the target is Torsin-1A (Homo sapiens) (UniProt O14656). The assay is described as follows: TOR1A wild-type binding on microarray – cell lysate, small-molecule microarray, lysate, 635/667 nm, primary screen (AID 1149). The following applies: COS7 hTOR1A-WT lysate, 635 nm fluorescence, higher = more signal.
Torsin-1A (Homo sapiens), sequence (O14656 whole entry, looked up): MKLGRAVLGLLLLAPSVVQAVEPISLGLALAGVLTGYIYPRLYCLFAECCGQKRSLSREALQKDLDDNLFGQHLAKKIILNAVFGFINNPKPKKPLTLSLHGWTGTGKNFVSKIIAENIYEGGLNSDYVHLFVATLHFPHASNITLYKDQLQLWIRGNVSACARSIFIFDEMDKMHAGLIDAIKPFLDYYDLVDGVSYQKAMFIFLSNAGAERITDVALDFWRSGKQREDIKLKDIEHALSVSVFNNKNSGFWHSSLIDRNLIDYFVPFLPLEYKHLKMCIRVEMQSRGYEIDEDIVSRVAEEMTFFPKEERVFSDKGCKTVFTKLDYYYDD
For assay [18] the target is unchanged. The assay is described as follows: torsin A mutant lysate binding on microarrays – cell lysate, small-molecule microarray, COS7 lysate, 635/667 nm fluorescence, primary screen (AID 1150).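 Further: score pools 667 nm emission and signal to noise measuring lysate protein binding.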 The settings on record: COS7 hTOR1A mutant lysate, 635 nm fluorescence, higher = more signal.
Assay [19] concerns Sonic hedgehog protein (Shh). The assay is described as follows: Sonic hedgehog microarray binding compounds – biochemical, small-molecule microarray, 635/667 nm fluorescence, primary screen (AID 1151).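 Further: Shh protein binding to compounds spotted on small-molecule microarray slides; score combines spot fluorescence intensity with signal-to-noise across triplicate slides.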 The following applies: 635 nm fluorescence, higher = more signal.

Luciferin 4-monooxygenase (Photinus pyralis), sequence (P08659 whole entry, looked up): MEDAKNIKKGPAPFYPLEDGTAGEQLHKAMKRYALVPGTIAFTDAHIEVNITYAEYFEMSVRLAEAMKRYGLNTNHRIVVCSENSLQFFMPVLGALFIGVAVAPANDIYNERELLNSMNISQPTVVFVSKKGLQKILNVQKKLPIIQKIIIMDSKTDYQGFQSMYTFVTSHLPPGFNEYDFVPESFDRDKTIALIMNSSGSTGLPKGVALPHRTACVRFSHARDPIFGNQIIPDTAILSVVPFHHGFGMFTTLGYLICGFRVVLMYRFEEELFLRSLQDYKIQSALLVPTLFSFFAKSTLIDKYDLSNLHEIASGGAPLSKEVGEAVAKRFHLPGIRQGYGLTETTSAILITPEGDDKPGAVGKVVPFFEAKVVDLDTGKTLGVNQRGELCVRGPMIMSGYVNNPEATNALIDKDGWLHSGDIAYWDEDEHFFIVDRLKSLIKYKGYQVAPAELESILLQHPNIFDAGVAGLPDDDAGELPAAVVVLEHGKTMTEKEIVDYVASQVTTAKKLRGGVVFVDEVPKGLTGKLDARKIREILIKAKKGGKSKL
Follistatin (Homo sapiens), sequence (P19883 whole entry, looked up): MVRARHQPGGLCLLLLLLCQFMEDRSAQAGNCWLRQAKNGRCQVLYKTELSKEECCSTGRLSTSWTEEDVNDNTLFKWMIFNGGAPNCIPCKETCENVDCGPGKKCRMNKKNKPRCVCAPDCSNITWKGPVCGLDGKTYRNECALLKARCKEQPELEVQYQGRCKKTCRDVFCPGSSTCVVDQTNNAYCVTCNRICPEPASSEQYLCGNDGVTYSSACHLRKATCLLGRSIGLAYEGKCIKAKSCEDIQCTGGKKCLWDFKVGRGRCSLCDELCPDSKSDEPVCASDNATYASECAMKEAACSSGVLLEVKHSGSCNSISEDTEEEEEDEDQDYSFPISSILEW

With `COC(=O)C1=C(C)N(Cc2ccccc2)C2=C3C(=O)N(c4ccccc4)C(=O)[C@@H]3[C@@](O)(C(=O)OC)C(=O)N2[C@@H]1c1ccccc1`, the composite z-score is 0.387 and 0.668 in assay [1]; 0.186 and 1.1 in assay [2]; 0.14 and 0.113 in assay [3]; 0.212 and 0.393 in [4]; 0.988 and 0.726 in assay [5]; 1.63 and 0.5 in [6]. Also, the composite z-score in the assay on Lefty1 is 0.823 and 0.745; in [8], 0.0882 and 0.764; in [10], 0.297 and 0.678; in assay [15], 0.117 and 0.12; in [16] it was -0.024 and -0.0313; with Torsin-1A (Homo sapiens) [17] it was 0.801 and 0.365. Moreover, the composite z-score with Torsin-1A (Homo sapiens) [18] was 0.516 and 0.533; in [19], 0.574 and 0.726. For the same compound, the z-score in assay [7] was 0.895 and 1.76; in [9], -0.471 (inactive) and -1.33 (inactive); in assay [11] it was -0.146 (inactive) and -1.82 (inactive); in [12], 0.9 (inactive); in assay [13], 2.72 (inactive) and -0.615 (inactive); in [14] it was -0.718 (inactive) and -0.78 (inactive).

Turning to `C[C@@H]1CC[C@H]2C(=O)O[C@H](CN=[N+]=[N-])CN2[C@H]1c1ccc(Br)cc1`, the composite z-score was 0.755 and 0.806 in assay [1]; -0.841 and -0.245 in assay [2]; 0.073 and 0.0778 in [3]; 0.142 and 0.149 in assay [4]; 0.506 and -0.488 in assay [5]; 0.0443 and -0.132 in assay [6]. The composite z-score in the assay with Lefty1 is 0.212 and 0.0831; in [8] it was -0.276 and -0.0024; in assay [10], -0.0328 and -0.216; in assay [15], -0.167 and 0.0058; in assay [16], 0.0232 and -0.154; with Torsin-1A (Homo sapiens) [17], 0.225 and 0.372. Further, the composite z-score with Torsin-1A (Homo sapiens) [18] was 0.455 and 0.101; in assay [19] it was 0.286 and -0.196. Besides, the z-score is 0.703 and 0.206 in [7]; 0.788 (inactive) and -1.42 (inactive) in [9]; -2.85 (inactive) and -0.512 (inactive) in [11]; -0.203 (inactive) and -0.277 (inactive) in assay [12]; -0.162 (inactive) and 3.89 (inactive) in assay [13]; -0.177 (inactive) and -0.414 (inactive) in assay [14].

Take `C=C[C@H](OC)[C@@H](O)c1ccc(OCCO)cc1`: the composite z-score in assay [1] is -1.34 and 2.11; in assay [2], -1.73 and -0.721; in [3], -0.86 and 0.0202; in [4] it was -2.46 and -1.57; in assay [5], -1.51 and -0.835; in [6] it was -1.92 and -0.492. The composite z-score in the assay on Lefty1 was -2.17 and -1.55; in assay [8], -2.15 and -0.827; in assay [10], -0.181 and -0.509; in [15], -1.59 and -1.75; in assay [16], -0.258 and -0.244; with Torsin-1A (Homo sapiens) [17], -1.15 and -1.11. In addition, the composite z-score was -0.812 and -1.99 in the assay with Torsin-1A (Homo sapiens) [18]; -0.459 and -0.143 in [19]. The z-score in [7] is -0.669 and 0.692; in assay [9], -0.117 (inactive) and -1.75 (inactive); in assay [11] it was -0.238 (inactive) and 0.881 (inactive); in [12], -0.354 (inactive) and -1.35 (inactive); in assay [13], 0.833 (inactive) and -0.0533 (inactive); in assay [14], 0.2 (inactive) and -1.46 (inactive).

Take `C=C[C@H](C)[C@H](O)c1ccc(O)c2ccccc12`: the composite z-score is 2.31 and -0.782 in assay [1]; -0.402 and -0.622 in assay [2]; -0.0703 and -0.493 in assay [3]; -0.22 and -0.58 in assay [4]; 0.0456 and 0.32 in assay [5]; -0.671 and 1.31 in assay [6]. Also, the composite z-score in the assay with Lefty1 was -0.494 and 0.152; in assay [8], -0.0985 and -0.45; in assay [10] it was -0.455 and 0.247; in assay [15], -0.663 and -0.935; in assay [16] it was -0.206 and -0.182; in the assay with Torsin-1A (Homo sapiens) [17] it was -1.49 and -0.75. Besides, the composite z-score was -0.0641 and 0.204 in the assay with Torsin-1A (Homo sapiens) [18]; 0.153 and 1.7 in assay [19]. In addition, the z-score in assay [7] is -0.145 and 1.39; in [9], -1 (inactive) and -2.28 (inactive); in [11], -1.69 (inactive) and 0.651 (inactive); in assay [12], -0.143 (inactive) and -0.287 (inactive); in assay [13], 0.833 (inactive) and 1.94 (inactive); in [14], 1.13 (inactive) and -0.456 (inactive).
